Drawing on publication PMC7862700, “An all-to-all approach to the identification of sequence-specific readers for epigenetic DNA modifications on cytosine”, this text covers binding signal for 40 sequences.

The target in the first assay is T1, ETV3L (Homo sapiens, UniProt Q6ZN32 1-361).
T1 sequence: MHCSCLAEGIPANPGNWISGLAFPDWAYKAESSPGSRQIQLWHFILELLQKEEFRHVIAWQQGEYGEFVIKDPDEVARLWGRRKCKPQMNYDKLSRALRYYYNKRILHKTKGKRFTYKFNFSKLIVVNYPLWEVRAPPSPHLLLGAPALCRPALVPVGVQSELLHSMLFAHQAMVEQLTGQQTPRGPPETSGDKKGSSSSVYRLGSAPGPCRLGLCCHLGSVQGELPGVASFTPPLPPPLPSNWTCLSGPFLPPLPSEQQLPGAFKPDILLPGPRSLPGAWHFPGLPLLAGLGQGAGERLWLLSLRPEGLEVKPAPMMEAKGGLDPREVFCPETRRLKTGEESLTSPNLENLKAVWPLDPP
The assay is described as follows: DAPPL (digital affinity profiling via proximity ligation, sequencing); 10 mM Tris-HCl pH 7.5, 50 mM NaCl, 1 mM DTT, 4% glycerol, room temperature, 30 min; GST-TFs on glutathione beads, 16-mer random dsDNA library, 0.1% formaldehyde crosslink after washing; high values mean tight binding. The note with it: protein: recombinant; tags: N-terminal GST; dsDNA, one strand shown. The method in brief:
(§1)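 Human transcription factors carrying a GST fusion were produced in yeast, bound to glutathione beads, tagged with DNA barcodes and pooled together with a tag-only sample. Each pool was held with 200 nmole of a random double-stranded 16-mer DNA library in Tris/NaCl/DTT/glycerol buffer for 30 min at room temperature, then washed, crosslinked in 0.1% formaldehyde, proximity-ligated with BsaI/T4 ligase (1 h, 37 °C), PCR-amplified and sequenced on an Illumina NextSeq500. Binding signal is the read frequency of each hexamer for a given factor divided by its frequency in the tag-only sample.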
As to CTGGTT, the binding signal was 1.35 fold enrichment (6-mer frequency, TF over GST control).
Take AATTAC: the binding signal is 1.25 fold enrichment (6-mer frequency, TF over GST control).
TTAAGG: the binding signal is 1.09 fold enrichment (6-mer frequency, TF over GST control).
Still for that read-out and setting: the figure for ACTACG is 1.31 fold enrichment (6-mer frequency, TF over GST control); for CTATGC it is 1.52 fold enrichment (6-mer frequency, TF over GST control); for TCATCC it is 1.42 fold enrichment (6-mer frequency, TF over GST control).
For GTATCT, the binding signal was 1.16 fold enrichment (6-mer frequency, TF over GST control).
With TCATTT, the binding signal is 1.47 fold enrichment (6-mer frequency, TF over GST control).
Still for that read-out and setting: the result for CTCTCT reads 1.6 fold enrichment (6-mer frequency, TF over GST control); that for AAGTTA, 1.18 fold enrichment (6-mer frequency, TF over GST control); that for ATCACC, 1.17 fold enrichment (6-mer frequency, TF over GST control).
Take ATCCTT: the binding signal is 1.58 fold enrichment (6-mer frequency, TF over GST control).
Turning to GGTATT, the binding signal is 1.18 fold enrichment (6-mer frequency, TF over GST control).
CATATA: the binding signal is 1.09 fold enrichment (6-mer frequency, TF over GST control).
TACCTC: the binding signal was 1.43 fold enrichment (6-mer frequency, TF over GST control).
ACGAAT: the binding signal is 1.15 fold enrichment (6-mer frequency, TF over GST control).
For AATTGC, the binding signal was 1.35 fold enrichment (6-mer frequency, TF over GST control).
In the case of TTAAAG, the binding signal is 1.2 fold enrichment (6-mer frequency, TF over GST control).
As for CTATTC, the binding signal is 1.4 fold enrichment (6-mer frequency, TF over GST control).
As for TTTTGT, the binding signal is 1.34 fold enrichment (6-mer frequency, TF over GST control).

The next assay has as its target T2, ETS2 (Homo sapiens, UniProt P15036 1-469).
T2 sequence: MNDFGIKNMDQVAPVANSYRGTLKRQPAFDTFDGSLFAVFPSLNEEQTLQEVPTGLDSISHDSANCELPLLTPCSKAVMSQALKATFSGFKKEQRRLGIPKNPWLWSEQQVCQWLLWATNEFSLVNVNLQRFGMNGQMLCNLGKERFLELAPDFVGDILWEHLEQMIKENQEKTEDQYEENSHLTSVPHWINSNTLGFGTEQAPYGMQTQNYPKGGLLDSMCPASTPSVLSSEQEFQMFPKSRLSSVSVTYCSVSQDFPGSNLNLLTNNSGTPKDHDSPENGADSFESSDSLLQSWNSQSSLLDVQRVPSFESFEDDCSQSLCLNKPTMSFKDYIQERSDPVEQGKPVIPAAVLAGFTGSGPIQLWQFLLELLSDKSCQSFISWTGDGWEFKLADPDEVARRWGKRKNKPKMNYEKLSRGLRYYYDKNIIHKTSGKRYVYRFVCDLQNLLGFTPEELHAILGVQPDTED
Described as above. The settings on record: protein: recombinant; tags: N-terminal GST; dsDNA, one strand shown. The method in brief:
as §1
For GCTCTA, the binding signal was 1.16 fold enrichment (6-mer frequency, TF over GST control).
As for TCCGGT, the binding signal is 3.76 fold enrichment (6-mer frequency, TF over GST control).
Take ATTTTG: the binding signal is 1.2 fold enrichment (6-mer frequency, TF over GST control).
For the sequence CCCCTC, the binding signal is 1.33 fold enrichment (6-mer frequency, TF over GST control).
On to ATGTTA, for which the binding signal is 1.24 fold enrichment (6-mer frequency, TF over GST control).
Take TTGGTG: the binding signal was 1.32 fold enrichment (6-mer frequency, TF over GST control).
Regarding TCCTCC, the binding signal is 1.51 fold enrichment (6-mer frequency, TF over GST control).
For the sequence TTTCGA, the binding signal is 1.42 fold enrichment (6-mer frequency, TF over GST control).
For the sequence CAAAAA, the binding signal is 1.12 fold enrichment (6-mer frequency, TF over GST control).
Same read-out and setting: the figure for TGCTTC is 2.06 fold enrichment (6-mer frequency, TF over GST control); for TCACTC it is 1.23 fold enrichment (6-mer frequency, TF over GST control).
Turning to ATACAA, the binding signal is 1.19 fold enrichment (6-mer frequency, TF over GST control).
For TTTTGG, the binding signal is 1.55 fold enrichment (6-mer frequency, TF over GST control).
With TAACTG, the binding signal is 1.31 fold enrichment (6-mer frequency, TF over GST control).
CAATCT: the binding signal was 1.18 fold enrichment (6-mer frequency, TF over GST control).
Turning to ATTATT, the binding signal was 1.16 fold enrichment (6-mer frequency, TF over GST control).
As for AGTGCT, the binding signal is 1.46 fold enrichment (6-mer frequency, TF over GST control).
In the case of TGGATG, the binding signal is 1.4 fold enrichment (6-mer frequency, TF over GST control).
In the case of TAATCT, the binding signal was 1.43 fold enrichment (6-mer frequency, TF over GST control).
TGCTCC: the binding signal is 1.45 fold enrichment (6-mer frequency, TF over GST control).
As for CTGGTT, the binding signal was 1.29 fold enrichment (6-mer frequency, TF over GST control).
For the sequence AATTAC, the binding signal is 1.36 fold enrichment (6-mer frequency, TF over GST control).
As to TTAAGG, the binding signal was 1.1 fold enrichment (6-mer frequency, TF over GST control).
In the case of ACTACG, the binding signal is 1.26 fold enrichment (6-mer frequency, TF over GST control).
Consider CTATGC, for which the binding signal is 1.44 fold enrichment (6-mer frequency, TF over GST control).
On to TCATCC, for which the binding signal is 1.35 fold enrichment (6-mer frequency, TF over GST control).
Take GTATCT: the binding signal is 1.05 fold enrichment (6-mer frequency, TF over GST control).
Take TCATTT: the binding signal was 1.41 fold enrichment (6-mer frequency, TF over GST control).
Still for that read-out and setting: the figure for CTCTCT is 1.43 fold enrichment (6-mer frequency, TF over GST control); for AAGTTA it is 1.24 fold enrichment (6-mer frequency, TF over GST control).
The same measure, in the same setting: the result for ATCACC reads 1.05 fold enrichment (6-mer frequency, TF over GST control); that for ATCCTT, 1.47 fold enrichment (6-mer frequency, TF over GST control).
For the sequence GGTATT, the binding signal was 1.2 fold enrichment (6-mer frequency, TF over GST control).
On to CATATA, for which the binding signal was 1.08 fold enrichment (6-mer frequency, TF over GST control).
Consider TACCTC, for which the binding signal is 1.26 fold enrichment (6-mer frequency, TF over GST control).
As to ACGAAT, the binding signal is 1.1 fold enrichment (6-mer frequency, TF over GST control).
Still for that read-out and setting: the result for AATTGC reads 1.37 fold enrichment (6-mer frequency, TF over GST control); that for TTAAAG, 1.19 fold enrichment (6-mer frequency, TF over GST control); that for CTATTC, 1.32 fold enrichment (6-mer frequency, TF over GST control).
As for TTTTGT, the binding signal was 1.29 fold enrichment (6-mer frequency, TF over GST control).

The target in another assay is T3, SPDEF (Homo sapiens, UniProt O95238 1-335).
T3 sequence: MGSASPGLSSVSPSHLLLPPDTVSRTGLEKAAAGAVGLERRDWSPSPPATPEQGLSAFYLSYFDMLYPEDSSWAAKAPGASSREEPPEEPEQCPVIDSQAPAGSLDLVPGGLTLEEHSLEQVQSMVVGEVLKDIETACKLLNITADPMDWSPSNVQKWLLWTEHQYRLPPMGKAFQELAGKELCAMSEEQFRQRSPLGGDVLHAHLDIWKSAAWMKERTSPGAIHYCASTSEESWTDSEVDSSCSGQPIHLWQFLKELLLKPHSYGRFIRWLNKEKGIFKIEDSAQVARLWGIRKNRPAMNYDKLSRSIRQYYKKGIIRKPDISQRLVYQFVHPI
The description is as above. The note with it: protein: recombinant; tags: N-terminal GST; dsDNA, one strand shown. The method in brief:
as §1
As to GCTCTA, the binding signal was 1.15 fold enrichment (6-mer frequency, TF over GST control).
With TCCGGT, the binding signal was 5.35 fold enrichment (6-mer frequency, TF over GST control).
On to ATTTTG, for which the binding signal was 1.09 fold enrichment (6-mer frequency, TF over GST control).
For CCCCTC, the binding signal is 1.33 fold enrichment (6-mer frequency, TF over GST control).
For ATGTTA, the binding signal was 1.26 fold enrichment (6-mer frequency, TF over GST control).
Take TTGGTG: the binding signal is 1.33 fold enrichment (6-mer frequency, TF over GST control).
On to TCCTCC, for which the binding signal was 1.61 fold enrichment (6-mer frequency, TF over GST control).
Regarding TTTCGA, the binding signal is 1.34 fold enrichment (6-mer frequency, TF over GST control).
On to CAAAAA, for which the binding signal is 1.07 fold enrichment (6-mer frequency, TF over GST control).
With TGCTTC, the binding signal was 2.39 fold enrichment (6-mer frequency, TF over GST control).
Regarding TCACTC, the binding signal is 1.12 fold enrichment (6-mer frequency, TF over GST control).
As to ATACAA, the binding signal was 1.14 fold enrichment (6-mer frequency, TF over GST control).
The same measure, in the same setting: the figure for TTTTGG is 1.36 fold enrichment (6-mer frequency, TF over GST control); for TAACTG it is 1.2 fold enrichment (6-mer frequency, TF over GST control).
CAATCT: the binding signal is 1.03 fold enrichment (6-mer frequency, TF over GST control).
In the case of ATTATT, the binding signal was 1.11 fold enrichment (6-mer frequency, TF over GST control).
The same measure, in the same setting: the figure for AGTGCT is 1.33 fold enrichment (6-mer frequency, TF over GST control); for TGGATG it is 1.53 fold enrichment (6-mer frequency, TF over GST control).
Same read-out and setting: the figure for TAATCT is 1.34 fold enrichment (6-mer frequency, TF over GST control); for TGCTCC it is 1.74 fold enrichment (6-mer frequency, TF over GST control).
As for CTGGTT, the binding signal was 1.39 fold enrichment (6-mer frequency, TF over GST control).
Same read-out and setting: the figure for AATTAC is 1.24 fold enrichment (6-mer frequency, TF over GST control); for TTAAGG it is 1.28 fold enrichment (6-mer frequency, TF over GST control); for ACTACG it is 1.27 fold enrichment (6-mer frequency, TF over GST control).
Take CTATGC: the binding signal is 1.49 fold enrichment (6-mer frequency, TF over GST control).
For TCATCC, the binding signal is 1.85 fold enrichment (6-mer frequency, TF over GST control).
Still for that read-out and setting: the figure for GTATCT is 1.14 fold enrichment (6-mer frequency, TF over GST control); for TCATTT it is 1.22 fold enrichment (6-mer frequency, TF over GST control); for CTCTCT it is 1.59 fold enrichment (6-mer frequency, TF over GST control).
Still for that read-out and setting: the result for AAGTTA reads 1.08 fold enrichment (6-mer frequency, TF over GST control); that for ATCACC, 1.12 fold enrichment (6-mer frequency, TF over GST control); that for ATCCTT, 2.13 fold enrichment (6-mer frequency, TF over GST control).
As for GGTATT, the binding signal was 1.27 fold enrichment (6-mer frequency, TF over GST control).
Take CATATA: the binding signal was 1.02 fold enrichment (6-mer frequency, TF over GST control).
Regarding TACCTC, the binding signal is 1.23 fold enrichment (6-mer frequency, TF over GST control).
Same read-out and setting: the result for ACGAAT reads 1.13 fold enrichment (6-mer frequency, TF over GST control).
On the same count and under the same terms, the figure for AATTGC is 1.27 fold enrichment (6-mer frequency, TF over GST control); for TTAAAG it is 1.12 fold enrichment (6-mer frequency, TF over GST control).
CTATTC: the binding signal is 1.41 fold enrichment (6-mer frequency, TF over GST control).
Still for that read-out and setting: the figure for TTTTGT is 1.35 fold enrichment (6-mer frequency, TF over GST control).
